Source: ChEMBL document CHEMBL1157539, “Thousands of chemical starting points for antimalarial lead identification” (Nature, 2010)

Legend:
Assay type in all cases: functional
Plasmodium falciparum [1] = experiment: GSK_TCMDC: Inhibition of Plasmodium falciparum 3D7 in whole red blood cells, using parasite LDH activity as an index of growth. Test compounds present at 2uM
Plasmodium falciparum [2] = experiment: GSK_TCMDC: Inhibition of Plasmodium falciparum Dd2 in whole red blood cells, using parasite LDH activity as an index of growth. Test compounds present at 2uM
HepG2 = experiment: GSK_TCMDC: Percent inhibition of human HepG2 cell line. Test compounds present at 10uM.

Compound | Inhibition (Plasmodium falciparum [1]) [%] | Inhibition (Plasmodium falciparum [2]) [%] | Inhibition (HepG2) [%]
COc1cc(C(=O)NC2CCN(Cc3ccccc3)CC2)ccc1-c1cc2cc(Cl)c(Cl)cc2[nH]1.O=C(O)C(F)(F)F | 100 | 100 | 33
CN(C)CCNCc1ccc(-c2ccc(-c3nc4ccccc4[nH]3)s2)cc1.O=C(O)C(F)(F)F | 100 | 100 | 0
CNS(=O)(=O)c1ccc2c(c1)nc(C1CCN(CC3CCC(NC(=O)/C=C/c4ccc(Cl)c(Cl)c4)CC3)CC1)n2C (stereo unspecified) | 100 | 96 | 5
Cl.Nc1nc(Nc2cccc(O)c2)nc2ccccc12 | 96 | 79 | 25
CN(C)Cc1ccc(-c2ccc3c(Nc4ccc(Cl)cc4F)ccnc3c2)o1 | 100 | 99 | 13
N#Cc1ccc2c(c1)CCN(CCCn1c(-c3ccc4ccccc4c3)nc3ccncc31)CC2 | 100 | 97 | 38
Cc1cc(CN2CCC(Nc3ncc(-c4ccsc4)c4nc(C(F)(F)F)ccc34)CC2)no1.Cl | 81 | 67 | 8
O=C(NC1CCCCCC1)[C@@H]1CCCN1C(=O)c1ccc(O)c(-c2ccc(Cl)c(Cl)c2)c1 | 99 | 98 | 0
COc1ccccc1C1CCN(CCCCNC(=O)c2ccc(NC(=O)c3ccc(Cl)cc3)cc2)CC1 | 95 | 12 | 21
O=C(O)C(F)(F)F.OCCN1CCN(Cc2cccc(-c3ccc(-c4nc5cc(C(F)(F)F)ccc5[nH]4)s3)c2)CC1 | 100 | 98 | 42
CCn1c(Cc2ccccc2)nnc1Sc1ccc([N+](=O)[O-])c(C#N)c1 | 93 | 72 | 8
CS(=O)(=O)Nc1ccc2[nH]cc(C3CCN(CC(O)C4CCN(C(=O)/C=C/c5ccc(Cl)c(Cl)c5)CC4)CC3)c2c1.O=C(O)C(F)(F)F (stereo unspecified) | 100 | 0 | 28
NC(=O)c1ccc(-c2ccc3ccnc(N)c3c2)cc1.O=C(O)C(F)(F)F | 100 | 98 | 56
CCCCCN1CCCC(NS(=O)(=O)c2ccc(C(=O)Nc3ccc(C(F)(F)F)cc3)cc2)C1.O=C(O)C(F)(F)F (stereo unspecified) | 98 | 20 | 41
Cc1cc(NCCc2ccccc2)nc(NC(=N)Nc2ccccc2Cl)n1 | 100 | 7 | 20
CCOC(=O)c1ccc(NC(=O)Nc2ccc(-c3cccc(-c4nc5ccccc5[nH]4)c3)cc2)cc1 | 100 | 99 | 94
CCNC(=O)N1CCN(c2nc(-c3ccccc3)nc(COC)c2Cc2ccc(C)cc2)CC1 | 95 | 94 | 27
c1ccc2oc(-c3cc4ccncc4cc3OC3CCNCC3)cc2c1 | 100 | 96 | 11
COc1ccc(C(=O)N2CCC(CN3CCOC(c4ccccc4)(c4ccccc4)C3)CC2)cc1 | 95 | 96 | 19
CN(C)CCOc1cc(NC(=O)Nc2cccc3c(-c4ccncc4)cccc23)ccc1I.Cl | 100 | 28 | 20
O=C(/C=C/c1ccccc1Cl)Nc1ccc(Br)c(OCCN2CCN(CCN3CCOCC3)CC2)c1.O=C(O)C(=O)O | 98 | 91 | 22

Compound | Inhibition (Plasmodium falciparum [1]) [%] | Inhibition (Plasmodium falciparum [2]) [%] | Inhibition (HepG2) [%]
Cc1ccccc1N1CCN(c2ccc(C(=O)Nc3ccccc3)cc2)CC1 | 89 | 91 | 22
Cc1cc(N(C)C2CCN(C)C2)nc(Nc2ccccc2Cl)n1 (stereo unspecified) | 100 | 84 | 1
c1ccc(Oc2ccc(Nc3ccnc4cc(-c5cccc(CN6CCOCC6)c5)ccc34)cc2)cc1 | 100 | 100 | 14
CCc1ccc(OCc2ccccc2C(=O)Nc2ccc3nc(C)cc(N)c3c2)cc1.Cl | 99 | 74 | 98
Cc1cc(C(F)(F)F)n2nc(C(=O)N(Cc3cncn3Cc3ccccc3F)CC3CC3)cc2n1 | 100 | 100 | 0
N#Cc1cccc(CN2CCCN(c3ccc(NC(=O)c4cccs4)cc3)CC2)c1.O=C(O)C(F)(F)F | 96 | 95 | 0
CCOC(=O)c1nc(-c2ccc(Cl)cc2)[nH]c1NC(=S)NCCCN1CCOCC1 | 92 | 33 | 22
O=C(/C=C/c1c(Cl)cccc1Cl)NC1CCC(CN2CCC(c3c[nH]c4ccncc34)CC2)CC1 (stereo unspecified) | 99 | 100 | 78
CCN(CC)S(=O)(=O)c1cc(-c2ccc(=O)n(CC(=O)c3ccc(C)cc3)n2)ccc1C | 86 | 66 | 6
CCCNc1ccc2nccc(CCN3CCC(NCc4ccc5c(c4)NC(=O)CS5)CC3)c2n1.Cl | 94 | 17 | 0
COc1cc2nc(C)nc(Nc3cccc(Br)c3)c2cc1OC.Cl | 100 | 82 | 0
O=C(Nc1cccc(-c2csc(-c3nc4ccccc4[nH]3)c2)c1)c1cc(=O)c2ccccc2[nH]1 | 98 | 39 | 41
COc1ccc(Nc2ncc3c(-c4cccc(NC(=O)Cc5cccnc5)c4)c[nH]c3n2)cc1OC | 98 | 85 | 27
COc1ccc2ncn(-c3ccc(C(N)=O)c(OCc4ccccc4C(F)(F)F)c3)c2c1 | 98 | 100 | 18
O=C(NCCc1ccc(O)cc1)n1c2ccccc2c2ccccc21 | 83 | 76 | 3
O=C(O)C(F)(F)F.c1cc(OCCN2CCCC2)ccc1CNC1CCN(CC2CCCCC2)CC1 | 100 | 54 | 15
Cc1ccccc1C1CCN(C2CCC(NC(=O)c3ccc(-c4ccccc4)s3)CC2)CC1 (stereo unspecified) | 100 | 84 | 26
O=C([C@H]1CCCCN1c1ccc([N+](=O)[O-])c2ccccc12)N1CCN(c2ncccn2)CC1 | 97 | 5 | 50
Cc1cccc2nc(-c3ccc(-c4cccc(CNCc5ccccc5)c4)s3)[nH]c12.O=C(O)C(F)(F)F | 99 | 50 | 3
CCCCCCN1CCC(NCc2cccc(C#N)c2)CC1.O=C(O)C(F)(F)F | 97 | 9 | 5
CC(=NO)C1=C(O)C(c2ccccc2)N(c2ccccc2)C1=O (stereo unspecified) | 99 | 23 | 12

Compound | Inhibition (Plasmodium falciparum [1]) [%] | Inhibition (Plasmodium falciparum [2]) [%] | Inhibition (HepG2) [%]
CO/C(=C\C=C\c1cc2cc(Cl)c(Cl)cc2[nH]1)C(=O)NC1CC2CCC(C1)N2C.Cl (stereo unspecified) | 88 | 23 | 46
C#CCNC(=O)c1ccc(-c2ccnc(Nc3cccc(CCCN4CCOCC4)c3)n2)s1 | 82 | 45 | 54
CN(C)CCCN(C)C(=O)c1cc2cc(-c3ccccc3)ccc2n1S(=O)(=O)c1ccccc1.Cl | 98 | 66 | 29
Cl.O=c1cc(NCCCNCc2scc3c(Cl)cc(C(F)(F)F)nc23)[nH]c2ccccc12 | 99 | 21 | 9
CN(C)c1ccc(Br)c(Br)c1 | 86 | 0 | 17
O=C(Nc1nc2cc(S(=O)(=O)NCc3ccc(Cl)c(Cl)c3)ccc2n1CCCn1ccnc1)c1ccc(Cl)cc1.O=C(O)C(F)(F)F | 100 | 44 | 0
CN(C)CCOc1ccc(-n2c(-c3nonc3N)nc3cncc(-c4ccc(F)cc4)c32)cc1 | 97 | 7 | 10
COc1ccc(NC(=O)Nc2ccc(-c3ccccc3)cc2)cc1Cn1cnc(N2CCCNCC2)cc1=O.O=C(O)C(F)(F)F | 100 | 38 | 24
O=C(O)C(F)(F)F.c1ccc(C(c2ccccc2)N2CCC(NCc3ccc(OCCCN4CCCCC4)cc3)CC2)cc1 | 100 | 100 | 74
COc1cc2nc(-c3ccccc3)nc(N3CCN(C(=O)c4ccco4)CC3)c2cc1OC | 89 | 87 | 0
CCCCN(CCCC)C(=N)c1cccc2c1CCCC2.Cl | 95 | 9 | 11
COc1ccc(/C=C/C(=O)N2CCc3cc4nccc(N5CCN6CCC[C@H]6C5)c4cc32)cc1 | 100 | 98 | 0
CN(C(=O)Nc1ccc(F)cc1)C1CCN(CCCCCNC(=O)/C=C/c2ccc(Cl)c(Cl)c2)CC1 | 89 | 0 | 38
O=C(Nc1ccc(OC2CCN(Cc3ccc(F)cc3)CC2)c(Cl)c1)c1ccsc1.O=C(O)C(F)(F)F | 94 | 90 | 5
Cl.N=C(Cc1ccc(Cl)cc1)NCCN1CCCCCC1 | 93 | 94 | 0
CCCCc1ccc(NC(=O)Nc2cccc(CCNCc3ccccc3)c2)cc1.O=C(O)C(F)(F)F | 94 | 13 | 3
COc1ccc(-c2cncc3ccc(C(=O)NCc4ccncc4)nc23)cc1 | 100 | 98 | 25
Cc1ccc(-c2noc(=O)n2CC(=O)Nc2ccccc2-c2ccccc2)cc1 | 100 | 86 | 0
CC1c2cccc(O)c2CCN1CCc1ccc(Cl)c(Cl)c1.Cl (stereo unspecified) | 100 | 99 | 18
O=C(NCCCNc1ccc2ccccc2n1)c1cc2c(Cl)cc(Cl)cc2[nH]1 | 100 | 100 | 40
